Assay results published in PubChem BioAssay (EPA / NIEHS).
“And” between values parts separate entries of the source, which are not always exact repeats. Equal entries are not always repeated. Inconclusive results are not listed. More than one record can exist for a structure, and the calls need not agree. The source made the active and inactive calls. How the source made its calls, unless noted: active means hit-call score of the fitted dose curve at least 0.9, where 1 is the maximum; inconclusive means response in the unintended direction; inactive means score below 0.9.

Tests used:
[1] = biological target: Retinoic acid receptor RXR-alpha (Homo sapiens) (UniProt P19793); experiment: OT_NURR1_NURR1RXRa_0480: Odyssey Thera (OT) 8-hour HEK293T Protein Complementation Assay for Nurr1/retinoid X receptor (RXR) (AID 2283385)
Sequence of Retinoic acid receptor RXR-alpha (Homo sapiens) (P19793 whole entry, looked up, the tested form may be a part): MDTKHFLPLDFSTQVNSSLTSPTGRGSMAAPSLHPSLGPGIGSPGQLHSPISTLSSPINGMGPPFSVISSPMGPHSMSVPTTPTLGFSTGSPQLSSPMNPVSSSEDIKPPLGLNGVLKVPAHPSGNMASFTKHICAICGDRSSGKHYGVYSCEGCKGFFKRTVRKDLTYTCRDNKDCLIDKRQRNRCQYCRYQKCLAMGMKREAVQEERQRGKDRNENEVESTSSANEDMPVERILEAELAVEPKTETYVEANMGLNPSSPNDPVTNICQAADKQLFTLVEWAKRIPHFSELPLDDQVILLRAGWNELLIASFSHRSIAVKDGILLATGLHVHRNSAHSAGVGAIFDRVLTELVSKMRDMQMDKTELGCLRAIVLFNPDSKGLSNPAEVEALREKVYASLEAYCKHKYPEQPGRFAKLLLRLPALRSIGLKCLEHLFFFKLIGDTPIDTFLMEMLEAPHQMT
Method in brief: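 Interaction of bait and prey reconstitutes a functional reporter, whose fluorescence was measured in HEK293T cells dosed with compound for 8 hours. Signal gain relative to DMSO defined the single endpoint.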

[2] = biological target: Retinoic acid receptor RXR-alpha (Homo sapiens) (UniProt P19793); experiment: OT_NURR1_NURR1RXRa_1440: Odyssey Thera (OT) 24-hour HEK293T Protein Complementation Assay for Nurr1/retinoid X receptor (RXR) (AID 2283386)
Method in brief: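 Steps: fragment-tagged Nurr1 and RXRα expressed in HEK293T; compounds added; after 24 h, complemented reporter quantified by fluorescence intensity; signal increase over DMSO fitted as the single endpoint.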

[3] = biological target: Peroxisome proliferator-activated receptor gamma (Homo sapiens) (UniProt P37231); experiment: OT_PPARg_PPARgSRC1_0480: Odyssey Thera (OT) 8-hour Protein-Complementation Assay for Peroxisome Proliferator-activated Receptor Gamma / SRC-1 Co-activator (AID 2283387);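 further: nuclear to cytoplasmic split Venus YFP fluorescence ratio reporting PPARg SRC-1 interaction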
Sequence of Peroxisome proliferator-activated receptor gamma (Homo sapiens) (P37231 whole entry, looked up, the tested form may be a part): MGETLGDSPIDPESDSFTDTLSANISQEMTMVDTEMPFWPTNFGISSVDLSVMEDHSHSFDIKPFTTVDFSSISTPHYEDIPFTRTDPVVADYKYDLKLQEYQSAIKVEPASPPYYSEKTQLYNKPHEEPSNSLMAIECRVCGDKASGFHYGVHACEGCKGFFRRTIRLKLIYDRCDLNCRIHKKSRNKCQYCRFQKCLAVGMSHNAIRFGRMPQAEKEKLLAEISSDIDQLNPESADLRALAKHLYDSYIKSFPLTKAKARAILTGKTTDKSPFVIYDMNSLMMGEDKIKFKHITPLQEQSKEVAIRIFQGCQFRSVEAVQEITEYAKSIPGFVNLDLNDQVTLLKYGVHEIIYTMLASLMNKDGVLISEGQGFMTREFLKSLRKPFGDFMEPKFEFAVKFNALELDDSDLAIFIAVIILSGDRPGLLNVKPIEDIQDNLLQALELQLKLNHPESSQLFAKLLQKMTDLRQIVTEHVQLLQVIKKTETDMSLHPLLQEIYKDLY
Method in brief: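 Read-out: 488 nm N/C fluorescence ratio from complemented Venus YFP fragments, ≥350 cells per image, gain-of-signal fitted against DMSO baseline. Fusions of PPARg/SRC-1 with IFP1/IFP2 expressed transiently in HEK293T; compounds applied 8 h.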

[4] = biological target: Peroxisome proliferator-activated receptor gamma (Homo sapiens) (UniProt P37231); experiment: OT_PPARg_PPARgSRC1_1440: Odyssey Thera (OT) 24-hour Protein-Complementation Assay for Peroxisome Proliferator-activated Receptor Gamma/ SRC-1 Co-activator (AID 2283388);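 further: nuclear to cytoplasmic ratio of reconstituted Venus YFP fluorescence in fixed imaged cells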
Method in brief: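 Transient HEK293T, YFP fragments 1-158/159-239 (mutant IFP1/IFP2) fused to PPARg/SRC-1; 24 h dosing; fix 4% formaldehyde, Draq5; Opera imaging 488/635 nm; N/C ratio, gain vs DMSO.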

[5] = CEETOX_H295R_11DCORT: CeeTox H295R High-throughput Steroidogenesis Assay for 11-Deoxycortisol (11DCORT) (AID 2283432; active means hit-call score of the fitted dose curve at least 0.9, where 1 is the maximum; inactive means score below 0.9); settings: actives raise or lower the signal
Method in brief: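 H295R cells; 10 uM forskolin prestim 48 h; compound in 0.1% DMSO 48 h; media extracted with MTBE; 11-deoxycortisol by LC-MS/MS, 7-point standard curve; gain/loss vs DMSO baseline; viability by MTT in same wells.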

[6] = CEETOX_H295R_OHPREG: CeeTox H295R High-throughput Steroidogenesis Assay for OH-Pregnenolone (OHPREG) (AID 2283434; active means hit-call score of the fitted dose curve at least 0.9, where 1 is the maximum; inactive means score below 0.9); settings: actives raise or lower the signal
Method in brief: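 Secreted 17alpha-hydroxypregnenolone measured by HPLC-MS/MS after liquid-liquid extraction. Human adrenal H295R cells received 48 h forskolin (10 uM) stimulation before 48 h chemical exposure at 0.1% final DMSO; MTT viability in same wells; bidirectional fit against DMSO.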

[7] = CEETOX_H295R_OHPROG: CeeTox H295R High-throughput Steroidogenesis Assay for OH-Progesterone (OHPROG) (AID 2283435; active means hit-call score of the fitted dose curve at least 0.9, where 1 is the maximum; inactive means score below 0.9;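 on AC50: 17alpha-hydroxyprogesterone secreted into medium measured by HPLC-MS/MS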); settings: actives raise or lower the signal
Method in brief: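 Steps: seed H295R cells and adhere overnight; stimulate with 10 uM forskolin for 48 h; replace with chemical-containing medium (0.1% DMSO) for 48 h; extract medium with MTBE; quantify 17alpha-hydroxyprogesterone by reverse-phase C18 HPLC-MS/MS against a 7-point curve.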

[8] = CEETOX_H295R_CORTISOL: CeeTox H295R High-throughput Steroidogenesis Assay for Cortisol (AID 2283438; active means hit-call score of the fitted dose curve at least 0.9, where 1 is the maximum; inactive means score below 0.9;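 further: cortisol secreted into medium quantified by LC-MS/MS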); settings: actives raise or lower the signal
Method in brief: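 Cortisol synthesis by H295R cells is measured 48 h after chemical dosing, following a 48 h stimulation with 10 uM forskolin. Hormone is extracted and quantified by HPLC-MS/MS, and activity is fitted bidirectionally against the DMSO control.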

[9] = CEETOX_H295R_CORTIC: CeeTox H295R High-throughput Steroidogenesis Assay for Corticosterone (CORTIC) (AID 2283437; active means hit-call score of the fitted dose curve at least 0.9, where 1 is the maximum; inactive means score below 0.9); settings: actives raise or lower the signal
Method in brief: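 Medium corticosterone was quantified by tandem mass spectrometry following 48 hours of chemical exposure (0.1% DMSO) in human H295R cells previously stimulated 48 hours with 10 uM forskolin. Viability checked by MTT; chemicals diluted and retested when viability fell below 70%.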

[10] = CEETOX_H295R_ANDR: CeeTox H295R High-throughput Steroidogenesis Assay for Androstenedione (ANDR) (AID 2283436; active means hit-call score of the fitted dose curve at least 0.9, where 1 is the maximum; inactive means score below 0.9); settings: actives raise or lower the signal
Method in brief: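 Medium from 48 h chemical-treated H295R adrenal cells was extracted with MTBE and androstenedione measured by LC-MS/MS. Activity was fit in both directions relative to DMSO. Cytotoxic concentrations were re-tested after dilution until MTT viability reached ≥70%.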

Measured: AC50

NC(=O)NO
inactive: [1] | [2]

CN(C)c1ccc(Cc2ccc(N(C)C)cc2)cc1
inactive: [1] | [2] | [3] | [4] | [5] | [6] | [7] | [8]
active: [1] 35.1 µM

CCCCC(CC)COC(=O)c1ccc(C(=O)OCC(CC)CCCC)cc1 (stereo unspecified)
inactive: [1] | [2] | [3] | [4]

C1N2CN3CN1CN(C2)C3
inactive: [1] | [2] | [3] | [4]

COC(=O)c1c(Cl)c(Cl)c(C(=O)OC)c(Cl)c1Cl
inactive: [1] | [2] | [3] | [4] | [5] | [6] | [7] | [8]
active: [1] 68.6 µM | [9] 16.1 µM

Nc1nc2ncc(CNc3ccc(C(=O)N[C@@H](CCC(=O)O)C(=O)O)cc3)nc2c(=O)[nH]1
inactive: [1] | [2] | [3] | [4]

Cc1ccc(N)cc1O
inactive: [1] | [2] | [3] | [4] | [5] | [6] | [10] | [9] | [8]
active: [2] 50 µM | [7] 39.8 µM

C1=CCCC=CCCC=CCC1
inactive: [1] | [2] | [3] | [4]

O=P(OC(CCl)CCl)(OC(CCl)CCl)OC(CCl)CCl
inactive: [1] | [2] | [3] | [4]

CN(C)c1ccc(N=NS(=O)(=O)O)cc1
inactive: [1]

COCCOc1cc2cc(C(=O)NC3CCN(C(C)C)CC3)n(CC(=O)Nc3ccc(Cl)cn3)c2cn1
inactive: [1] | [2]

CNS(=O)(=O)c1cc(C(=O)N2CCC(CCN3C4CCC3CC(n3c(C)nc5ccccc53)C4)(c3cccc(F)c3)CC2)c(Cl)cc1F (stereo unspecified)
inactive: [1] | [3] | [4] | [6]
active: [1] 14.3 µM | [2] 28.4 µM and 12.1 µM | [7] 2.65 µM | [10] 3.6 µM

CC(=O)OC[C@H]1O[C@@](COC(C)=O)(O[C@H]2O[C@H](COC(C)=O)[C@@H](OC(C)=O)[C@H](OC(C)=O)[C@H]2OC(C)=O)[C@@H](OC(C)=O)[C@@H]1OC(C)=O
inactive: [1] | [2]

CNCc1ccc(NC(=O)c2c[nH]c3c2C(=O)CCC3)cc1
inactive: [1] | [2] | [3] | [4]

CC/C(=C\C(=N/O)C(N)=O)C(C)[N+](=O)[O-] (stereo unspecified)
active: [1] 31.6 µM
inactive: [2] | [3] | [4]

CCOC(=O)COc1ccc2c(c1)CC(NCC(O)c1cccc(Cl)c1)CC2 (stereo unspecified)
inactive: [3]
active: [1] 154 nM and 591 nM | [2] 10.7 µM and 10.3 µM

O=C(OC[C@H]1O[C@@H](OC(=O)c2cc(O)c(O)c(OC(=O)c3cc(O)c(O)c(O)c3)c2)[C@H](OC(=O)c2cc(O)c(O)c(OC(=O)c3cc(O)c(O)c(O)c3)c2)[C@@H](OC(=O)c2cc(O)c(O)c(OC(=O)c3cc(O)c(O)c(O)c3)c2)[C@@H]1OC(=O)c1cc(O)c(O)c(OC(=O)c2cc(O)c(O)c(O)c2)c1)c1cc(O)c(O)c(OC(=O)c2cc(O)c(O)c(O)c2)c1
inactive: [1] | [3] | [4]
active: [1] 20.5 µM | [2] 15.2 µM

COC(=O)c1ccccc1O
inactive: [1]

CC(C)CCCCCCOC(=O)c1ccc(C(=O)OCCCCCCC(C)C)c(C(=O)OCCCCCCC(C)C)c1
inactive: [1] | [2] | [3] | [4]

O=C1CCC(N2C(=O)c3ccccc3C2=O)C(=O)N1 (stereo unspecified)
inactive: [1] | [2] | [3] | [4]

CC(C)c1cccc(C(C)C)c1N1C(=O)c2ccc(O)cc2C1=O
active: [1] 35.4 µM | [6] 32.5 µM | [7] 31.7 µM | [8] 27.1 µM
inactive: [1] | [2] | [3] | [4] | [9]

C[C@](N)(Cc1ccc(O)c(O)c1)C(=O)O
inactive: [1] | [2] | [3] | [4]

O=c1n(CC2CO2)c(=O)n(CC2CO2)c(=O)n1CC1CO1 (stereo unspecified)
active: [1] 50 µM and 34.7 µM
inactive: [2] | [3] | [4]

O=C(O)CC(O)C(=O)O (stereo unspecified)
inactive: [1] | [2] | [3] | [4]
